Assay outcomes (PubChem BioAssay)
IL1B secr inh – inflammasome signaling inhibition, IL-1 beta readout; THP-1 LPS/ATP IL-1B secretion, AlphaLISA, 16 h; hits give low values; activity change, % at 57.5 µM; hit rate 4.7% among 360,000; in the data active = activity change below about -50%; inconclusive = mostly about -30% to -49%
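Secreted IL-1B measured by AlphaLISA bead assay after 16 h compound exposure of THP-1 cells; compounds (final up to 57.5 uM) added 1 h before LPS (250 ng/mL) and ATP (1.25 mM) stimulation; lower signal means less secretion.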
HT1080-NT tox – kills 2HG-producing HT-1080-NT fibrosarcoma cells; HT-1080-NT fibrosarcoma viability, CellTiter-Glo ATP luminescence, 48 h; Potency, µM (top dose mostly 46.1 µM), inactives show at the top dose activity, negative = less viability, usual class: cytotoxic; hit rate 1.6% among 360,000; AID 686970;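 note: NT is the 2HG producing partner of a matched IDH1 knockdown line; potency is the fitted concentration of half-maximal effect; 0% = DMSO-treated cells and -100% = media-only wells without cells; nearly all actives have a fitted effect of over 55% in size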
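Compounds were tested in concentration-response format on HT-1080-NT cells for 48 hours at 37 degrees C. Cell viability came from CellTiter-Glo luminescence; curves were classified by r2, response magnitude and activity.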
TDP1 cell CPT – DT40-hTDP1 cell growth loss with CPT; Potency, µM (doses to about 46.2 µM), for inactives: top-dose activity change, negative = growth inhibition, usual class: inhibitors; chicken DT40 Tdp1-/-;hTDP1 cells + 20 nM CPT, ATP luminescence, 48 h; hit rate 12% among 420,000; note: potency is the fitted concentration of half-maximal effect; nearly all actives have a fitted effect of over 55% in size
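Chicken DT40 Tdp1-/- cells complemented with human TDP1, 400 cells/well, exposed to compounds plus 20 nM camptothecin for at least 48 h at 37 C; viability read as ATP content by CellTiter-Glo luminescence.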
HT1080 IDH1KD tx – HT-1080 IDH1 knockdown cell toxicity (counter line) | HT-1080 IDH1 knockdown viability, ATP luminescence, 48 h | Potency, µM (highest dose often 46.1 µM), for the others: at the top dose activity, negative = toxicity, actives largely listed as cytotoxic | hit rate 2% among 360,000 | AID 686971;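 note: potency is the fitted concentration of half-maximal effect; 0% = DMSO wells and -100% = cell-free medium wells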
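IDH1KD HT-1080 cells, 750/well, RPMI + 5% FBS; compound pinned after 2 h settling; 48 h, 37 °C; CellTiter-Glo luminescence; % activity normalised to DMSO and no-cell wells; curves fitted, classed by r2 and efficacy.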
TDP1 cell noCPT – qHTS for Inhibitors of human tyrosyl-DNA phosphodiesterase 1 (TDP1): qHTS in cells in absence of CPT. DT40 Tdp1-/- hTDP1 cells, no CPT, ATP luminescence, 48 h. hit rate 15% among 420,000. Potency, µM (doses to about 46.2 µM), for the others: at the highest dose activity change, negative = growth inhibition, hits mostly inhibitors; note: potency is the fitted concentration of half-maximal effect; nearly all actives have a fitted effect of over 55% in size
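No-CPT arm: Tdp1-/-;hTDP1 DT40 cells (400/well) plus compounds, incubated ≥48 hr at 37 °C. Readout CellTiter-Glo luminescence.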
Active calls of the source: *; ? = inconclusive; . = no result given. Compounds with a hit are over-represented: about 19% of the library has one in this group of screens. Unless noted, calls come from the whole dose curve; as a rule, active = well fitted curve in the direction sought with a large enough effect; inconclusive = small, poorly fitted or top-dose-only effect, or another doubt; inactive = no such curve, though single readings can be large; an effect the other way counts as inactive or inconclusive. Unless noted, % is set by controls: 0 for no effect and ±100 for the full control effect.

SMILES	IL1B secr inh	HT1080-NT tox	TDP1 cell CPT	HT1080 IDH1KD tx	TDP1 cell noCPT
COc1cc(NC(=O)c2ccccc2)c(OC)cc1NC(=O)CN1CCCCC1	?	-3%	?	-1%	20µM*
COc1cc(NC(=O)c2ccccc2Cl)c(OC)cc1NC(=O)CN1CCOCC1	-74*	?	?	19%	?
CN(C)S(=O)(=O)c1ccc(N2CCCC2)c(C(=O)NNC(=O)c2ccc(Br)cc2)c1	-10	0%	3%	-2%	-8%
Cc1nn(Cc2ccccc2)c(=O)c2nn(-c3ccc(Cl)cc3)c(C)c12	-70*	-1%	?	1%	21µM*
Clc1ccc2c(c1)C(c1cccs1)=NNC(c1cccnc1)=N2	-28	6%	-20%	3%	?
O=C1c2ccccc2NC(c2ccc(OCc3ccccc3)c(OCc3ccccc3)c2)N1Cc1ccco1 (centres undefined)	.	.	11µM*	.	13µM*
CC1CCCCN1c1cc(C#N)c(C#N)cc1[N+](=O)[O-] (centres undefined)	-6	5%	18µM*	26%	-24%
Cc1cc(-c2nc3ncccc3o2)ccc1NC(=O)c1ccc(Cl)cc1	.	.	-21%	.	2%
CCC(CC)(CC(=O)Nc1cccc(/C=C/c2nc(C3CCC3)cs2)c1)C(=O)O	.	.	-11%	.	?
COc1ccc(NC(=O)CC2C(=O)N(c3ccccc3)C(=O)N2C2CCCCC2)cc1 (centres undefined)	.	.	2%	.	-13%
Cc1ccc(C)c(CN2C(=O)C(=O)c3ccccc32)c1	.	.	1.2µM*	.	0.92µM*
Cc1ccc(OCc2nc3c4c(ncn3n2)-c2ccccc2CC42CCCC2)cc1	14	7%	-17%	8%	?
O=C(COC(=O)/C=C/c1ccc(Cl)c(Cl)c1)NC1CCS(=O)(=O)C1 (centres undefined)	0	13%	10µM*	9%	18µM*
COCc1cc(CN2CCN(CCc3ccccc3)C(CCO)C2)ccc1OC (centres undefined)	2	5%	1%	0%	?
CCNc1nc(NCC)nc(N/N=C/c2ccc([N+](=O)[O-])o2)n1	7	-7%	16µM*	-11%	16µM*
CCCCOc1ccc(CSCCN)cc1Cl	-83*	8%	18µM*	-4%	18µM*
Cc1ccc(C(=O)NC(=S)Nc2ccc(NC(=O)c3cccc(Cl)c3)cc2)cc1	0	?	-28%	26µM*	?
O=C(C[n+]1ccccc1)NNc1ccccc1	10	2.6µM*	-1%	4.6µM*	-15%
COc1cccc(-n2cnc3sc(C)c(C)c3c2=O)c1	-8	-1%	-6%	-1%	-10%
C[C@@H]1CN([C@@H](C)CO)S(=O)(=O)c2ccc(Br)cc2O[C@H]1CN(C)C(=O)C1CCOCC1	-5	12%	9%	12%	-3%
Cc1nn(Cc2c(Cl)cccc2Cl)c(C)c1NC(=O)c1cnn2c(C(F)F)cc(-c3ccccc3)nc12	13	10%	21µM*	12%	?
CC(C)Cn1cnc2c1c(=O)n(CC(=O)Nc1ccc3c(c1)OCO3)c(=O)n2Cc1ccccc1	21	-10%	-6%	-16%	-17%
Nc1cccc(C(=O)Nc2ccc3nc(-c4cccnc4)[nH]c3c2)c1	-15	6%	-21%	3%	-8%
Cc1cc(-c2ccnc(-n3ncc(C(=O)NCC4CCCN(C)C4)c3C3CC3)n2)c(C)s1 (centres undefined)	.	.	6%	.	-3%
O=C(O)COc1ccccc1/C=C1\SC(=S)N(c2cccnc2)C1=O	-7	-22%	?	-1%	-24%
SMILES	IL1B secr inh	HT1080-NT tox	TDP1 cell CPT	HT1080 IDH1KD tx	TDP1 cell noCPT
Cc1cc(SCc2ccccc2Cl)nc(=O)[nH]1	13	22%	7%	9%	7%
Oc1cccc(/C=N/NC(=S)NCCN2CCOCC2)c1O	119	2%	7.3µM*	-4%	5.8µM*
C=CCN(CC(=O)Nc1cccnc1)S(=O)(=O)c1ccc(Cl)cc1	0	0%	-21%	2%	-18%
COc1ccc(C2CC(c3ccccc3O)=NN2c2ccccc2)cc1 (centres undefined)	11	2%	0%	8%	-5%
O=c1c(Cl)c(N2CCCCC2)cnn1-c1nc2ccccc2[nH]1	-15	?	?	?	21µM*
COc1cccc(NC(=O)CN(C)C(=O)CN2C(=O)c3ccc([N+](=O)[O-])cc3C2=O)c1	21	8%	20%	1%	-16%
COc1ccc(F)cc1-c1cc(NC(C)=O)c2ncc(-c3cc(OC)c(OC)c(OC)c3)n2c1	39	?	3.7µM*	-2%	2.9µM*
C/C(=N\NC(=O)c1ccc(=O)[nH]n1)c1cccnc1	0	3%	-5%	-2%	-25%
CCC(Sc1nnc(C)n2c1cc1occc12)C(=O)Nc1ccccc1OC (centres undefined)	.	.	?	.	21µM*
CC1(C)CC2CC(C)(CN2C(=O)c2cccs2)C1 (centres undefined)	27	-3%	?	-8%	8.2µM*
Cc1ccc(N2CCN(C(C(=O)Nc3c(C)cccc3C)c3cc4ccccc4o3)CC2)cc1 (centres undefined)	4	0%	13µM*	3%	13µM*
O=C(NCCCN1CCN(Cc2ccccc2)CC1)c1nnc(Cc2c(F)cccc2Cl)o1	3	-6%	-11%	-8%	-29%
OCCNc1ncnc2c1ncn2[C@H]1CN(C2CCCC2)C[C@@H](CO)O1	22	4%	-1%	12%	1%
COc1ccc(OC)c(CCNc2nccn(-c3ccc(C)c(C)c3)c2=O)c1	.	.	15µM*	.	21µM*
Cc1cc(C(=O)C(C)Sc2cccc[n+]2[O-])c(C)n1-c1ccc(Cl)cc1 (centres undefined)	-101*	?	2.9µM*	23µM*	2.9µM*
COc1cccc(Nc2ncc(C#N)c(N)n2)c1	-13	-13%	-9%	?	-1%
COc1ccc(-n2ccnc(NCc3ccc(Cl)cc3)c2=O)cc1	.	.	?	.	15µM*
CCc1ccccc1N(C)C(=O)c1cnc(N2CCOCC2)c2ccccc12	.	.	?	.	-72%
CCNc1ccc(-c2nc(-c3ccccn3)no2)cc1[N+](=O)[O-]	.	.	-5%	.	-5%
O=C(NCCCN1CCOCC1)/C(=C/c1ccco1)NC(=O)c1ccccc1	0	11%	-4%	13%	-13%
COc1cccc(NC(=O)N2CCc3nc(NCc4cccc(Oc5ccccc5)c4)ncc3C2)c1	34	?	10µM*	?	21µM*
COc1cccc(C(CNc2ccc(S(=O)(=O)N3CCN(C)CC3)cc2[N+](=O)[O-])N(C)C)c1 (centres undefined)	-16	-8%	23µM*	-14%	?
